Targets with a hit are over-represented here; the source holds about 8,800 in all. About 0.5% of all pairs of compound and target were hits. Values without a mark were called inactive.
Assays:
Assay in all cases: log2 fold change, soluble protein after heating vs DMSO (PISA); higher = thermal stabilisation; K562 lysate, 10 uM; active = over 0.2 and 3.5 SD of the protein, either way, in both replicates (recomputed)
vemurafenib = compound: CCCS(=O)(=O)Nc1ccc(F)c(C(=O)c2c[nH]c3ncc(-c4ccc(Cl)cc4)cc23)c1F [vemurafenib]
In short: (§1)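 Thermal stability, expressed as log-two fold change relative to solvent controls, is given from duplicates. Crude K562 extract in PBS pH 7.4 with 1 mM MgCl2, at 1 mg/mL protein, was treated with 10 μM compound for 30 min and heated in aliquots for 3 min across 48°C-58°C. After pooling, adjustment to 0.5% NP-40 at 4°C and centrifugation at 21,000xg for 90 min, supernatant protein was measured by TMTpro 16plex LC-MS/MS with channel sums equalised.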

[1] = compound: CCCS(=O)(=O)Nc1ccc(F)c(C(=O)c2c[nH]c3ncc(Cl)cc23)c1F
In short: as §1

barasertib = compound: CCN(CCCOc1ccc2c(Nc3cc(CC(=O)Nc4cccc(F)c4)[nH]n3)ncnc2c1)CCOP(=O)(O)O [barasertib]
In short: as §1

[2] = compound: CC[C@@H]1C(=O)N(C)c2cnc(Nc3ccc(C(=O)NC4CCN(C)CC4)cc3OC)nc2N1C1CCCC1
In short: as §1

volasertib = compound: CC[C@@H]1C(=O)N(C)c2cnc(Nc3ccc(C(=O)N[C@H]4CC[C@H](N5CCN(CC6CC6)CC5)CC4)cc3OC)nc2N1C(C)C [volasertib]
In short: as §1

[3] = compound: CCn1c(C(=O)N(C2CC2)C2CC2)cc2c3c(ncn3C)c(Nc3cc(C)n(C)n3)nc21
In short: as §1

[4] = compound: CCn1cc(-c2ccnc3[nH]c(-c4cccc(CN(C)C)c4)cc23)c(-c2ccc(NC(=O)N(C)C)cc2)n1
In short: as §1

[5] = compound: CN1CCC(CNc2ccc3ncc(-c4cccc(OC(F)(F)F)c4)n3n2)CC1
In short: as §1

saracatinib = compound: CN1CCN(CCOc2cc(OC3CCOCC3)c3c(Nc4c(Cl)ccc5c4OCO5)ncnc3c2)CC1 [saracatinib]
In short: as §1

sotrastaurin = compound: CN1CCN(c2nc(C3=C(c4c[nH]c5ccccc45)C(=O)NC3=O)c3ccccc3n2)CC1 [sotrastaurin]
In short: as §1

Target: ANXA1 (UniProt P04083)
Chain of UniProt P04083 (P04083 whole entry, looked up): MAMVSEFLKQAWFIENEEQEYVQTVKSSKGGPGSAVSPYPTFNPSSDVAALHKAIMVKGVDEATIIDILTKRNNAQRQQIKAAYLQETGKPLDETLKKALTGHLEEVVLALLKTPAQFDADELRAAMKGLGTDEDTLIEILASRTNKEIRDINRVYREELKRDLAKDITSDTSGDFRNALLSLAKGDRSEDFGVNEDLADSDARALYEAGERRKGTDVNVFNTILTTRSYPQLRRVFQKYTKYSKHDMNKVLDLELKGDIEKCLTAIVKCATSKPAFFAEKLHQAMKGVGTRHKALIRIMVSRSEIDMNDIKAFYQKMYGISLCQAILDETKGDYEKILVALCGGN
- log2 fold change (vemurafenib): -0.007
- log2 fold change [1]: -0.027
- log2 fold change (barasertib): -0.038
- log2 fold change [2]: -0.022
- log2 fold change (volasertib): -0.011
- log2 fold change [3]: 0.008
- log2 fold change [4]: 0.028
- log2 fold change [5]: 0.049
- log2 fold change (saracatinib): -0.019
- log2 fold change (sotrastaurin): 0.017

Target: ARFGAP1 (UniProt Q8N6T3)
- log2 fold change (vemurafenib): 0.063
- log2 fold change [1]: -0.01
- log2 fold change (barasertib): 0.225
- log2 fold change [2]: 0.204
- log2 fold change (volasertib): -0.02
- log2 fold change [3]: 0.171
- log2 fold change [4]: 0.001
- log2 fold change [5]: 0.029
- log2 fold change (saracatinib): 0.056
- log2 fold change (sotrastaurin): -0.07

Target: ACACB (UniProt O00763)
Chain of UniProt O00763 (O00763 whole entry, looked up): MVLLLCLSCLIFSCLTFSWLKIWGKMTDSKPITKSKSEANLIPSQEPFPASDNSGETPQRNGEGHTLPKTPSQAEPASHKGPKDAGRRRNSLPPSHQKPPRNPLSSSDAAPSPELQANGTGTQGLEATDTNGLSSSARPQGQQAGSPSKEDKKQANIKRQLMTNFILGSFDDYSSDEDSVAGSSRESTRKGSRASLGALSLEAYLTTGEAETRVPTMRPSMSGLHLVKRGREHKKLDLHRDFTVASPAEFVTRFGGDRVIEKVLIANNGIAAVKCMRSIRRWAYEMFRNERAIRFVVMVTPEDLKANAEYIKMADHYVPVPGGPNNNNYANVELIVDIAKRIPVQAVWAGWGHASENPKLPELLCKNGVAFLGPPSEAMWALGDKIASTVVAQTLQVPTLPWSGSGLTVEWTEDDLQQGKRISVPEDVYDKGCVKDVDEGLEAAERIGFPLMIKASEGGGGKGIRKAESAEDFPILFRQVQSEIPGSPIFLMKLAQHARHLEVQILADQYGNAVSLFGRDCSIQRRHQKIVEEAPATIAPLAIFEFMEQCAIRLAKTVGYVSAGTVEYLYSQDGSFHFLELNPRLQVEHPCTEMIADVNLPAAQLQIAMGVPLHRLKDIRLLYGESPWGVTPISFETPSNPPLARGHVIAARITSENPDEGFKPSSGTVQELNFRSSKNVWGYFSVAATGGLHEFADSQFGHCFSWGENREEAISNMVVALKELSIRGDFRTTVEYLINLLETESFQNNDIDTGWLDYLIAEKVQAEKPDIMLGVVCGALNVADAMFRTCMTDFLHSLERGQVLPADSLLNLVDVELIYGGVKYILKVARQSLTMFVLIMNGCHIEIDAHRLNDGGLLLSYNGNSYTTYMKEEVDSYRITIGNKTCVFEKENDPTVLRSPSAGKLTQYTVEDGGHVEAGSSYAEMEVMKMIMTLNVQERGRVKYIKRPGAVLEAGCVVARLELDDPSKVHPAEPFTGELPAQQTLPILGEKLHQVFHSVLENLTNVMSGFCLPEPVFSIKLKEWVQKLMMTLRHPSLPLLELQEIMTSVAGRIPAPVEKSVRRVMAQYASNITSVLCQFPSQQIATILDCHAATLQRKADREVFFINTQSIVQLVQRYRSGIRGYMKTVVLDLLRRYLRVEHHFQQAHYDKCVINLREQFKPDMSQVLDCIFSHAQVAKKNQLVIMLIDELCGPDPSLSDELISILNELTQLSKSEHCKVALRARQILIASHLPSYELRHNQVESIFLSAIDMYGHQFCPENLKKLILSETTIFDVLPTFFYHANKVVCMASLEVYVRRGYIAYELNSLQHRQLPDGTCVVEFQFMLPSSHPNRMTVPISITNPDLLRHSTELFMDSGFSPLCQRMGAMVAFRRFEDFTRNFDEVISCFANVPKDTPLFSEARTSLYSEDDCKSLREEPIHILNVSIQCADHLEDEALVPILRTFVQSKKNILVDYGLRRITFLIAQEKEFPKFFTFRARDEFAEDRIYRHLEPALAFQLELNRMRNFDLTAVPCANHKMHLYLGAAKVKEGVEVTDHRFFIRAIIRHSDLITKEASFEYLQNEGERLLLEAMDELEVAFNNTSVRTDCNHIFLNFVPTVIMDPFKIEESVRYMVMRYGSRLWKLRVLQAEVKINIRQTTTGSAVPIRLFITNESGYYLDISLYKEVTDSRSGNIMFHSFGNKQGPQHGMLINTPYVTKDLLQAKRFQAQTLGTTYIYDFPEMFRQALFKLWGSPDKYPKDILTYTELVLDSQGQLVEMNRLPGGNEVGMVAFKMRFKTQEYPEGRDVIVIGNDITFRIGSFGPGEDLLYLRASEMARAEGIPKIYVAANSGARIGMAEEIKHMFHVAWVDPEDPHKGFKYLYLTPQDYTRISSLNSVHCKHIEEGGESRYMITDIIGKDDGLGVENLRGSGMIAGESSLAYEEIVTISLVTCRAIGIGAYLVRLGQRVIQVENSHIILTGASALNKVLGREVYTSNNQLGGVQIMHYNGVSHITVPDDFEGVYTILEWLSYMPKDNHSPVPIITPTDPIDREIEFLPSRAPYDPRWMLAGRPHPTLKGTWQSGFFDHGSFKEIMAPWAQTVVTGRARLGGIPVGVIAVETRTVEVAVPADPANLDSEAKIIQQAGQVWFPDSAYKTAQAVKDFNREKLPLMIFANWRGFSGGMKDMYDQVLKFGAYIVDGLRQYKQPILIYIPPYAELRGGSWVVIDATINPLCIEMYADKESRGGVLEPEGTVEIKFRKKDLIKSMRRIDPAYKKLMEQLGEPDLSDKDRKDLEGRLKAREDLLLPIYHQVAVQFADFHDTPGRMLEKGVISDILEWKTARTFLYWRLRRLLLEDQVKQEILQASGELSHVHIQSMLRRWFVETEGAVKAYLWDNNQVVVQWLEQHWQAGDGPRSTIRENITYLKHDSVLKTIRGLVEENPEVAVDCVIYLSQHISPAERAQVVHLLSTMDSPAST
- log2 fold change (vemurafenib): 0.012
- log2 fold change [1]: 0.028
- log2 fold change (barasertib): 0.024
- log2 fold change [2]: -0.113
- log2 fold change (volasertib): -0.11
- log2 fold change [3]: 0.038
- log2 fold change [4]: -0.14
- log2 fold change [5]: 0.027
- log2 fold change (saracatinib): 0.018
- log2 fold change (sotrastaurin): 0.037

Target: ACSL4 (UniProt O60488)
- log2 fold change (vemurafenib): 0.061
- log2 fold change [1]: -0.007
- log2 fold change (barasertib): -0.006
- log2 fold change [2]: -0.029
- log2 fold change (volasertib): -0.001
- log2 fold change [3]: 0.036
- log2 fold change [4]: 0.008
- log2 fold change [5]: -0.02
- log2 fold change (saracatinib): 0.047
- log2 fold change (sotrastaurin): 0.043

Target: ARAP1 (UniProt Q96P48)
Chain of UniProt Q96P48 (Q96P48 whole entry, looked up): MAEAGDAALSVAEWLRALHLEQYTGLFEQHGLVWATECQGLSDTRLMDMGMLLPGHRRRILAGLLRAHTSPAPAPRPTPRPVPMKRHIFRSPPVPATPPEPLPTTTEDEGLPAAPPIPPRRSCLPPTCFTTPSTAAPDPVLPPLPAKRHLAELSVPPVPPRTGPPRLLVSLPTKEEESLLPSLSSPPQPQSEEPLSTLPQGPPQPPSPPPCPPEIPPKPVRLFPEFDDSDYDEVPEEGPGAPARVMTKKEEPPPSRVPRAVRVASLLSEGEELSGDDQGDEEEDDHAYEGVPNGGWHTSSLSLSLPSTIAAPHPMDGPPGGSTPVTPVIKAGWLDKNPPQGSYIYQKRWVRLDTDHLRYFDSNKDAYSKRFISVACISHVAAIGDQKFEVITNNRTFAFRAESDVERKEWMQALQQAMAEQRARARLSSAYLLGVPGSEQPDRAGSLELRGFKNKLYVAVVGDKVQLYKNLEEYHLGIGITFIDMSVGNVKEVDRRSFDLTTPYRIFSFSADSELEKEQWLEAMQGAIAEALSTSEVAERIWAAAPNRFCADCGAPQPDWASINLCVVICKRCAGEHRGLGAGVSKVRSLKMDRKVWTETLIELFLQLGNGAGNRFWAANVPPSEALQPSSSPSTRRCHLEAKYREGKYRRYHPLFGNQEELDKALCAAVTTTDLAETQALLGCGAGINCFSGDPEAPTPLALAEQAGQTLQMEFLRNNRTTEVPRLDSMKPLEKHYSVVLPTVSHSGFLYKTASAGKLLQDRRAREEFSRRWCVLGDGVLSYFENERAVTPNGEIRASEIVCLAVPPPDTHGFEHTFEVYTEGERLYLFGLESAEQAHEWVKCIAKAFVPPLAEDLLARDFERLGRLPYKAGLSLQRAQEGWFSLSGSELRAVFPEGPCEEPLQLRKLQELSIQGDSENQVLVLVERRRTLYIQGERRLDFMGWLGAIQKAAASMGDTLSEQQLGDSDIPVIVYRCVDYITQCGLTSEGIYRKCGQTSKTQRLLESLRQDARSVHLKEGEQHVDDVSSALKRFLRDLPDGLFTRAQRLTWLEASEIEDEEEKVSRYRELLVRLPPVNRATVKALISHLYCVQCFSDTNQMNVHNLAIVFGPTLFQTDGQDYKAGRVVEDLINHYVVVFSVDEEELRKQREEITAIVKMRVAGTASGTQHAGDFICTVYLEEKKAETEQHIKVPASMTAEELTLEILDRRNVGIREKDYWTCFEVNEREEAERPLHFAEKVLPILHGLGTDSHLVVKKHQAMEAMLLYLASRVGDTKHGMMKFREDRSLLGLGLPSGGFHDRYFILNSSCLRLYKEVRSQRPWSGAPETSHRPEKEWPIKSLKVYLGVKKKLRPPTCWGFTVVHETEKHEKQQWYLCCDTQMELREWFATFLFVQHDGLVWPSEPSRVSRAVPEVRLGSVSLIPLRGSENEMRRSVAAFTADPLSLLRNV
- log2 fold change (vemurafenib): -0.014
- log2 fold change [1]: 0.006
- log2 fold change (barasertib): 0.013
- log2 fold change [2]: -0.034
- log2 fold change (volasertib): -0.085
- log2 fold change [3]: 0.029
- log2 fold change [4]: -0.076
- log2 fold change [5]: 0.015
- log2 fold change (saracatinib): -0.001
- log2 fold change (sotrastaurin): 0.006

Target: ANP32A (UniProt P39687)
- log2 fold change (vemurafenib): -0.025
- log2 fold change [1]: 0.052
- log2 fold change (barasertib): -0.007
- log2 fold change [2]: -0.011
- log2 fold change (volasertib): 0.006
- log2 fold change [3]: -0.008
- log2 fold change [4]: -0.085
- log2 fold change [5]: 0.062
- log2 fold change (saracatinib): -0.033
- log2 fold change (sotrastaurin): -0.002

Target: AGPAT1 (UniProt Q99943)
Chain of UniProt Q99943 (Q99943 whole entry, looked up): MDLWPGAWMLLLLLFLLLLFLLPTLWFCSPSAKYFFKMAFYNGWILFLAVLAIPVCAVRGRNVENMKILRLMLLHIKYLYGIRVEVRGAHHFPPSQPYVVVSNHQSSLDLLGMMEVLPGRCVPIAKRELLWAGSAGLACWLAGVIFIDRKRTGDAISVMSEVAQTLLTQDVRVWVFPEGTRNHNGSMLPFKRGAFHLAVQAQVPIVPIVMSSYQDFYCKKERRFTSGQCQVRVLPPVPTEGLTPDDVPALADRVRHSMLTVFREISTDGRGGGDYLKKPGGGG
- log2 fold change (vemurafenib): 0.008
- log2 fold change [1]: 0.016
- log2 fold change (barasertib): 0.038
- log2 fold change [2]: -0.013
- log2 fold change (volasertib): 0.006
- log2 fold change [3]: -0.004
- log2 fold change [4]: 0.068
- log2 fold change [5]: -0.049
- log2 fold change (saracatinib): 0.038
- log2 fold change (sotrastaurin): -0.009

Target: ACAT1 (UniProt P24752)
- log2 fold change (vemurafenib): 0
- log2 fold change [1]: -0.016
- log2 fold change (barasertib): 0.006
- log2 fold change [2]: 0.033
- log2 fold change (volasertib): 0.019
- log2 fold change [3]: 0.003
- log2 fold change [4]: -0.038
- log2 fold change [5]: -0.006
- log2 fold change (saracatinib): 0.011
- log2 fold change (sotrastaurin): 0.007

Target: ANAPC7 (UniProt Q9UJX3)
Chain of UniProt Q9UJX3 (Q9UJX3 whole entry, looked up): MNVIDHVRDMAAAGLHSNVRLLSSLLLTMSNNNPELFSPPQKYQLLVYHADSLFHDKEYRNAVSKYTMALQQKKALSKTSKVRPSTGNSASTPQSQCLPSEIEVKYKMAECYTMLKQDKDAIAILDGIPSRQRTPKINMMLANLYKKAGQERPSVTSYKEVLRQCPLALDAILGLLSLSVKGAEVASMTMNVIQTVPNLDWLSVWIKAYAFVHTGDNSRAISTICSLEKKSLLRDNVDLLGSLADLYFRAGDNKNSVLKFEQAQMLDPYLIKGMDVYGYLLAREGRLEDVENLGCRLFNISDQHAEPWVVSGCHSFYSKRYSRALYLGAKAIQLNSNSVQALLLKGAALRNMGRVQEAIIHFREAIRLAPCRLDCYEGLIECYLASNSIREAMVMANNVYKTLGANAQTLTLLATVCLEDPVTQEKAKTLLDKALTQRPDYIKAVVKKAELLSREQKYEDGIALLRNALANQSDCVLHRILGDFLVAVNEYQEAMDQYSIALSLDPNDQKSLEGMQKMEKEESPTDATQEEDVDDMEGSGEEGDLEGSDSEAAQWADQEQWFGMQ
- log2 fold change (vemurafenib): -0.026
- log2 fold change [1]: 0.033
- log2 fold change (barasertib): -0.02
- log2 fold change [2]: -0.035
- log2 fold change (volasertib): -0.029
- log2 fold change [3]: 0.016
- log2 fold change [4]: -0.022
- log2 fold change [5]: -0.03
- log2 fold change (saracatinib): 0.025
- log2 fold change (sotrastaurin): -0.001

Target: ALDH1A1 (UniProt P00352)
- log2 fold change (vemurafenib): -0.027
- log2 fold change [1]: 0.001
- log2 fold change (barasertib): -0.014
- log2 fold change [2]: -0.016
- log2 fold change (volasertib): -0.005
- log2 fold change [3]: -0.052
- log2 fold change [4]: 0.051
- log2 fold change [5]: -0.09
- log2 fold change (saracatinib): 0.272
- log2 fold change (sotrastaurin): 0.001

Target: ACIN1 isoform 5 (UniProt Q9UKV3)
- log2 fold change (vemurafenib): 0.014
- log2 fold change [1]: 0.024
- log2 fold change (barasertib): 0.009
- log2 fold change [2]: -0.016
- log2 fold change (volasertib): 0
- log2 fold change [3]: -0.018
- log2 fold change [4]: 0.067
- log2 fold change [5]: -0.01
- log2 fold change (saracatinib): 0.006
- log2 fold change (sotrastaurin): 0.014

Target: ALG13 (UniProt Q9NP73)
- log2 fold change (vemurafenib): 0.014
- log2 fold change [1]: 0.015
- log2 fold change (barasertib): 0.054
- log2 fold change [2]: 0.041
- log2 fold change (volasertib): -0.041
- log2 fold change [3]: -0.016
- log2 fold change [4]: -0.14
- log2 fold change [5]: 0.086
- log2 fold change (saracatinib): 0.023
- log2 fold change (sotrastaurin): 0.017

Target: AGTPBP1 (UniProt Q9UPW5)
- log2 fold change (vemurafenib): 0.151
- log2 fold change [1]: 0.075
- log2 fold change (barasertib): -0.223
- log2 fold change [2]: 0.036
- log2 fold change (volasertib): -0.089
- log2 fold change [3]: -0.013
- log2 fold change [4]: 0.013
- log2 fold change [5]: -0.409 (active)
- log2 fold change (saracatinib): 0.108
- log2 fold change (sotrastaurin): -0.126

Target: AP4B1 (UniProt Q9Y6B7)
- log2 fold change (vemurafenib): 0.026
- log2 fold change [1]: 0.087
- log2 fold change (barasertib): 0.028
- log2 fold change [2]: -0.01
- log2 fold change (volasertib): -0.009
- log2 fold change [3]: 0.011
- log2 fold change [4]: -0.035
- log2 fold change [5]: 0.02
- log2 fold change (saracatinib): 0.042
- log2 fold change (sotrastaurin): -0.027

Target: AARS2 (UniProt Q5JTZ9)
- log2 fold change (vemurafenib): 0.041
- log2 fold change [1]: -0.052
- log2 fold change (barasertib): 0.029
- log2 fold change [2]: -0.055
- log2 fold change (volasertib): -0.037
- log2 fold change [3]: 0.027
- log2 fold change [4]: 0.027
- log2 fold change [5]: -0.053
- log2 fold change (saracatinib): 0.003
- log2 fold change (sotrastaurin): 0.031

Reference: the supplement of paper PMC10849652
